Of roughly 7,900 targets only a part is listed; those with a hit were picked by preference. About 0.6% of all pairs of compound and target were hits. Unmarked numbers belong to inactive results.
How the values were obtained:
Experiment in all cases: log2 fold change, soluble protein after heating vs DMSO (PISA); higher = thermal stabilisation; K562 cells, 10 uM, 30 min; active = over 0.2 and 3.5 SD of the protein, either way, in both replicates (recomputed)
[1] = compound: NC(=O)Nc1cc(-c2cccc(F)c2)sc1C(=O)N[C@H]1CCCNC1
Summary of the method: (§1)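 For each measurement, 10 μM compound was applied for 30 min to K562 cells at 2×10^6 cells/mL. Aliquots were heated for 3 min across 48°C-58°C, pooled, and extracted in PBS with 0.5% NP-40 at 4°C; the supernatant after 21,000xg for 90 min was soluble protein. This was quantified by TMTpro 16plex LC-MS/MS with channel sums equalised, and thermal stability was reported relative to control samples from duplicates, on a log2 fold-change scale.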

[2] = compound: NC(=O)c1cnc(N[C@@H]2CCCC[C@@H]2N)nc1Nc1cccc(-n2nccn2)c1
Summary of the method: as §1

[3] = compound: NC1(c2ccc(-c3nc4ccn5c(=O)[nH]nc5c4cc3-c3ccccc3)cc2)CCC1
Summary of the method: as §1

[4] = compound: NCC(=O)Nc1ccc(-n2nc(C(F)(F)F)cc2-c2ccc3c(ccc4ccccc43)c2)cc1
Summary of the method: as §1

entinostat = compound: Nc1ccccc1NC(=O)c1ccc(CNC(=O)OCc2cccnc2)cc1 [entinostat]
Summary of the method: as §1

vorinostat = compound: O=C(CCCCCCC(=O)Nc1ccccc1)NO [vorinostat]
Summary of the method: as §1

citarinostat = compound: O=C(CCCCCCNC(=O)c1cnc(N(c2ccccc2)c2ccccc2Cl)nc1)NO [citarinostat]
Summary of the method: as §1

silmitasertib = compound: O=C(O)c1ccc2c(c1)nc(Nc1cccc(Cl)c1)c1ccncc12 [silmitasertib]
Summary of the method: as §1

[5] = compound: O=C1NC(=O)C(c2cnc3ccccn23)=C1c1cn2c3c(cc(F)cc13)CN(C(=O)N1CCCCC1)CC2
Summary of the method: as §1

[6] = compound: c1cc(OCCN2CCCCC2)cc(-c2n[nH]c3ccc(-c4nnc[nH]4)cc23)c1
Summary of the method: as §1

Chain of UniProt Q9Y5L4 (Q9Y5L4 whole entry, looked up): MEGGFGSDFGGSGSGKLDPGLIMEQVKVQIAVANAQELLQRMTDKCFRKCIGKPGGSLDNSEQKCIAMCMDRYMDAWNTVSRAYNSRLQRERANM
Chain of UniProt A6NHR9 (A6NHR9 whole entry, looked up): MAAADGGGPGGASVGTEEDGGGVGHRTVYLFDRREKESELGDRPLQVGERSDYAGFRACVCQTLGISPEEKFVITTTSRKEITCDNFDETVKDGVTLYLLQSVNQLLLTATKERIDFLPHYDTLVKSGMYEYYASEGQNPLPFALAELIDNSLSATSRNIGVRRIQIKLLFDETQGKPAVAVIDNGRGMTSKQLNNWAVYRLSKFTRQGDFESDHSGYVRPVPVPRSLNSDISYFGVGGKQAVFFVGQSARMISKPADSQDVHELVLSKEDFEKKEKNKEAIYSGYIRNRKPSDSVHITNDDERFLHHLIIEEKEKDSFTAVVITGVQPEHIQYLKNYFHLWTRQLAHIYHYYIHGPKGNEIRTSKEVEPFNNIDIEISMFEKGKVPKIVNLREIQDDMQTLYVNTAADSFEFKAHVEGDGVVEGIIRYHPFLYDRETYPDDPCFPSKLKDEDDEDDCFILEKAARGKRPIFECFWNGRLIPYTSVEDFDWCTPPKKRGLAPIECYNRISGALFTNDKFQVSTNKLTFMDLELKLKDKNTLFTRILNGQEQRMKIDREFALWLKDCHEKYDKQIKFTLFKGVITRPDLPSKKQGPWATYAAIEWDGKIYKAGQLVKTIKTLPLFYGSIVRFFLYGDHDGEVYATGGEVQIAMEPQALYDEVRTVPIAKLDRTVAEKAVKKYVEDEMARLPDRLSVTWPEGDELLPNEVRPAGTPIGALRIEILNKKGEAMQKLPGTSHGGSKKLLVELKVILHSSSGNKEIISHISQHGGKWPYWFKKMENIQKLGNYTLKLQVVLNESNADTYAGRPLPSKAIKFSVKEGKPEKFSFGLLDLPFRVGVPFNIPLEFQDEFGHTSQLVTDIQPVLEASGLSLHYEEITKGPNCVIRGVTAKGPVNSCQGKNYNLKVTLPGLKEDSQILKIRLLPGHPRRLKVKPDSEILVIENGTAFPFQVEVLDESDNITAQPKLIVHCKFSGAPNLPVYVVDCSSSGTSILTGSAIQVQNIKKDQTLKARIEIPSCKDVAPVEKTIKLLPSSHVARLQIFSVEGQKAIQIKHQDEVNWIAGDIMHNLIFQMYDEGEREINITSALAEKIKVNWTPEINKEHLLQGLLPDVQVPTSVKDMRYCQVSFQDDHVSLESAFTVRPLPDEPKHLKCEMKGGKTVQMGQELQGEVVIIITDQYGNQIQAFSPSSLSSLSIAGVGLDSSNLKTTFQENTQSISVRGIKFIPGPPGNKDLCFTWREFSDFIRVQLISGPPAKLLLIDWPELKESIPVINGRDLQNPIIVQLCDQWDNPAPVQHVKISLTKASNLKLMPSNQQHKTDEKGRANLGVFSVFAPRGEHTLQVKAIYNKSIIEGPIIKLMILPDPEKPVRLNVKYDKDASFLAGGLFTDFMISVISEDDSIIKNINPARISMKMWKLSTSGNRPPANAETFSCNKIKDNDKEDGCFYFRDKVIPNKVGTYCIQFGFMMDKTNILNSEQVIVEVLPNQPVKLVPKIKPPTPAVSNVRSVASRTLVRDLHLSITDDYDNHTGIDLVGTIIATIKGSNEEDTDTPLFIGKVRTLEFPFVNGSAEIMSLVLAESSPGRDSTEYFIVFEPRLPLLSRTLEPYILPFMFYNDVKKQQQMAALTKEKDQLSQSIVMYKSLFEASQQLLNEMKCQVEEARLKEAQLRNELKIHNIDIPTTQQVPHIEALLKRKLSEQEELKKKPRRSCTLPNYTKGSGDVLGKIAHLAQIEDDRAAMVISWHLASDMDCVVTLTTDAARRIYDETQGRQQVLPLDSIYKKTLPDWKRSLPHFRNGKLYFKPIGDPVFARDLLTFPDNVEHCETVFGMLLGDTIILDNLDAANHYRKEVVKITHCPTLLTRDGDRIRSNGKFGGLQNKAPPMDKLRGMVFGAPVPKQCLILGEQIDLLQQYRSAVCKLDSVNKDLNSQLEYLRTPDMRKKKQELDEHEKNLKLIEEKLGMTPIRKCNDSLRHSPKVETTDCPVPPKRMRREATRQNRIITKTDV
Chain of UniProt Q01130 (Q01130 whole entry, looked up): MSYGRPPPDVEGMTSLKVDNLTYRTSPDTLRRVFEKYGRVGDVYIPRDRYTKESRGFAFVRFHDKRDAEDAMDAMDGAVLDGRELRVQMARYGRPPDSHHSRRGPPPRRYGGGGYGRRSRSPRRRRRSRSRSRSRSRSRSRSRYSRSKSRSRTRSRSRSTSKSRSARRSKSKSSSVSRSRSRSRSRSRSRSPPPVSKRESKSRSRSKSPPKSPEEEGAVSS
Chain of UniProt Q99523 (Q99523 whole entry, looked up): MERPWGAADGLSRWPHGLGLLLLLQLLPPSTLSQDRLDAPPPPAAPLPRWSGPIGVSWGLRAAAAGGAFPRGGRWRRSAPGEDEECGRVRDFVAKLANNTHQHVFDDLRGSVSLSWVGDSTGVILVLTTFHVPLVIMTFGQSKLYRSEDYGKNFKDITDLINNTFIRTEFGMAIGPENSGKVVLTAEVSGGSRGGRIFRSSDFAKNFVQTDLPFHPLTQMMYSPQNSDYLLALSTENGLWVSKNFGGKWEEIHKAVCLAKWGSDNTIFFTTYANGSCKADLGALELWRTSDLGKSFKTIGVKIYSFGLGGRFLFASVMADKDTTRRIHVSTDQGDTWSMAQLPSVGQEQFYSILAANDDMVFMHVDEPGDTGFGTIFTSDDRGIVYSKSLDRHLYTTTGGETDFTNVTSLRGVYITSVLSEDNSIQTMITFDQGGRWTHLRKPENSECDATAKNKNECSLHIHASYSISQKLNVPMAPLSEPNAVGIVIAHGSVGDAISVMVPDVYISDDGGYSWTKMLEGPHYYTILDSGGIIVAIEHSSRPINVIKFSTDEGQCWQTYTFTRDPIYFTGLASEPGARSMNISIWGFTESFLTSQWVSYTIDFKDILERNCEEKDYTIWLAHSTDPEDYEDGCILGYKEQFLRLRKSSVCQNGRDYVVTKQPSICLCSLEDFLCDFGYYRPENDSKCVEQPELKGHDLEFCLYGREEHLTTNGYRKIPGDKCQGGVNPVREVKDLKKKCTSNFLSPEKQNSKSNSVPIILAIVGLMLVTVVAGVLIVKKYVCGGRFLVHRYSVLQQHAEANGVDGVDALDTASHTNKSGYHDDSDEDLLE
Chain of UniProt Q8WXA9 (Q8WXA9 whole entry, looked up): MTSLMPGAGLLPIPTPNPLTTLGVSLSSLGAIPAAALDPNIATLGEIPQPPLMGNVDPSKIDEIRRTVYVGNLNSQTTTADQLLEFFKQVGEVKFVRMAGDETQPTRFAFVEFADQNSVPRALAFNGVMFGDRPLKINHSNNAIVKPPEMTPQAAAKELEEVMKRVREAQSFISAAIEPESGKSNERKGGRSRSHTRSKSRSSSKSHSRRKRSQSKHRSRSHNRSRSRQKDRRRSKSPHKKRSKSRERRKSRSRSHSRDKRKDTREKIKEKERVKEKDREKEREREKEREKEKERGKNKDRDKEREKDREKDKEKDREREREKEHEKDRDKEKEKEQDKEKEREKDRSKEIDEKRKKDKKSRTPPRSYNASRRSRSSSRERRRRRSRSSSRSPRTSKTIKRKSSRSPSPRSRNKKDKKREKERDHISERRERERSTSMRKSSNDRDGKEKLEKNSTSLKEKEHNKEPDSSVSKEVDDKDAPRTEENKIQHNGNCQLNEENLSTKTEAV
Chain of UniProt P35270 (P35270 whole entry, looked up): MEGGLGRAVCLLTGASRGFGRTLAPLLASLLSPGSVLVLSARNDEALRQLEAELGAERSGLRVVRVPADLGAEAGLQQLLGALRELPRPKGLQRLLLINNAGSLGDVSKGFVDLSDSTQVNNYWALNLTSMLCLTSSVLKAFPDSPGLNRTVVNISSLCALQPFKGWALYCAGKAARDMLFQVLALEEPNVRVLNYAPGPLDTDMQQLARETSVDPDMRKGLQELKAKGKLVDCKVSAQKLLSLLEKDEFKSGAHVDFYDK
Chain of UniProt P51692 (P51692 whole entry, looked up): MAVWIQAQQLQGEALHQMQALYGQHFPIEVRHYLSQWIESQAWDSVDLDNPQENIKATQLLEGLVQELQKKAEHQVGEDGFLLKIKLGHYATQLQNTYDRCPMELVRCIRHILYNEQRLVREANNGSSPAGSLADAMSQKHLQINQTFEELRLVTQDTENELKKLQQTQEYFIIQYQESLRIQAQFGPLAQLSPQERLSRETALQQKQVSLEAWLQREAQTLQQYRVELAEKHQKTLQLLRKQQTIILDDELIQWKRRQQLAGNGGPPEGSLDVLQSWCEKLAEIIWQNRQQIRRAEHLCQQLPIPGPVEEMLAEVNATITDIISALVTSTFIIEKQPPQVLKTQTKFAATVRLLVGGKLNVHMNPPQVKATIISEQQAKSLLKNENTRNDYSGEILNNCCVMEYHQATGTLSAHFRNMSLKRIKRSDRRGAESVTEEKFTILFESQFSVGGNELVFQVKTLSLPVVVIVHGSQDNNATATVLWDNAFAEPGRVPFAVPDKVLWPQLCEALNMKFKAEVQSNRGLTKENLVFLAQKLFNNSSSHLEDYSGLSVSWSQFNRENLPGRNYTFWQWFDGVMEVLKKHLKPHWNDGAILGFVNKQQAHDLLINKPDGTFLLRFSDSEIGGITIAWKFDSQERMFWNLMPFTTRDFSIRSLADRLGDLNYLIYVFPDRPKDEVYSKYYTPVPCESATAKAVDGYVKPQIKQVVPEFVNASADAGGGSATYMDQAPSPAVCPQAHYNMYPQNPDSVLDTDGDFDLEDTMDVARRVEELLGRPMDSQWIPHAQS
Chain of UniProt O00193 (O00193 whole entry, looked up): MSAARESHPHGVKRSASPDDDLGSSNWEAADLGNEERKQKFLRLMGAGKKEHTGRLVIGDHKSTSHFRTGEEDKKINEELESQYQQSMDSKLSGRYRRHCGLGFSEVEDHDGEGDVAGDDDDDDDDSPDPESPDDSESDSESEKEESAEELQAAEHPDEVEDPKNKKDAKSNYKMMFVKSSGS
Chain of UniProt Q9H4I9 (Q9H4I9 whole entry, looked up): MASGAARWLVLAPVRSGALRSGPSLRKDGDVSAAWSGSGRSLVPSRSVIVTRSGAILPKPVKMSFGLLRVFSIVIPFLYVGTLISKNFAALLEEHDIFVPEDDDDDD

Row | Target | log2 fold change [1] | log2 fold change [2] | log2 fold change [3] | log2 fold change [4] | log2 fold change (entinostat) | log2 fold change (vorinostat) | log2 fold change (citarinostat) | log2 fold change (silmitasertib) | log2 fold change [5] | log2 fold change [6]
1 | TFRC (UniProt P02786) | -0.021 | -0.031 | -0.823 (active) | -0.001 | -0.008 | -0.02 | 0.062 | 0.006 | -0.023 | -0.071
2 | SPG21 (UniProt Q9NZD8) | 0.072 | 0.305 (active) | -0.054 | 0.123 | 0.004 | 0.013 | -0.001 | -0.013 | -0.104 | 0.007
3 | SMAP (UniProt O00193) | 0.007 | -0.021 | 0.12 | 0.013 | 0.016 | -0.047 | -0.029 | -0.033 | 0.006 | 0.02
4 | THADA (UniProt Q6YHU6) | 0.004 | -0.085 | -0.147 | -0.082 | 0.014 | -0.001 | 0.121 | -0.061 | -0.025 | -0.013
5 | SP1 (UniProt P08047) | -0.017 | 0.011 | 0.1 | -0.001 | -0.005 | 0.052 | -0.057 | -0.007 | 0.088 | -0.088
6 | SRSF2 (UniProt Q01130) | -0.056 | 0.04 | 0.139 | -0.006 | -0.067 | -0.057 | -0.04 | -0.062 | 0.059 | -0.081
7 | SMCHD1 (UniProt A6NHR9) | -0.085 | -0.352 | 0.159 | -0.423 | 0.08 | 0.19 | 0.085 | 0.095 | 0.206 | -0.176
8 | SRSF9 (UniProt Q13242) | 0.079 | 0.17 | 0.398 | 0.171 | -0.072 | 0.029 | -0.114 | 0.195 | 0.245 | -0.237
9 | SPR (UniProt P35270) | 0.006 | 0.13 | 0.491 (active) | -0.002 | -0.049 | -0.154 | -0.041 | 0.004 | 0.176 | 0.066
10 | STRN (UniProt O43815) | -0.055 | 0.019 | -0.037 | 0.019 | -0.008 | 0.024 | 0.028 | 0 | -0.051 | -0.031
11 | STARD9 (UniProt Q9P2P6) | -0.179 | -0.029 | 0.058 | 0.073 | 0.007 | 0 | -0.026 | 0.025 | -0.048 | 0.028
12 | SNW1 (UniProt Q13573) | 0.034 | 0.019 | 0.017 | 0.02 | -0.056 | -0.044 | -0.019 | 0.062 | 0.05 | -0.05
13 | SMDT1 (UniProt Q9H4I9) | -0.062 | 0.032 | -0.061 | -0.039 | 0.01 | -0.038 | 0.002 | 0.041 | -0.011 | -0.001
14 | SORT1 (UniProt Q99523) | -0.005 | -0.032 | -0.687 (active) | 0.038 | -0.017 | -0.002 | 0.073 | 0.006 | 0.004 | -0.139
15 | TIMM13 (UniProt Q9Y5L4) | 0.114 | 0.031 | -0.027 | 0.012 | 0.01 | 0.031 | 0.117 | -0.016 | 0.152 | 0.107
16 | SLC30A7 (UniProt Q8NEW0) | -0.035 | 0.013 | -0.276 | -0.178 | 0.024 | -0.024 | -0.028 | 0.039 | 0.025 | -0.032
17 | TM9SF4 (UniProt Q92544) | 0.024 | 0.064 | -0.061 | 0.032 | -0.01 | 0.146 | 0.044 | 0.03 | -0.011 | -0.057
18 | SNX1 (UniProt Q13596) | -0.01 | -0.375 (active) | -0.336 (active) | 0.011 | 0.121 | 0.147 | 0.054 | -0.062 | -0.04 | -0.094
19 | TBC1D24 (UniProt Q9ULP9) | 0.047 | -0.038 | -0.091 | -0.002 | 0.029 | 0.291 | 0.016 | -0.135 | -0.082 | -0.096
20 | STAT5B (UniProt P51692) | -0.027 | -0.022 | -0.207 | -0.129 | 0.282 | 0.18 | 0.15 | 0.043 | 0.045 | 0.024
21 | SRRM2 (UniProt Q9UQ35) | -0.004 | -0.055 | 0.005 | -0.036 | 0.025 | 0.226 | 0.071 | -0.141 | -0.225 | -0.25
22 | SLC25A38 (UniProt Q96DW6) | 0.035 | -0.068 | -0.21 | 0.06 | -0.049 | -0.096 | 0.02 | 0.069 | -0.022 | -0.028
23 | SNX3 (UniProt O60493) | -0.014 | -0.241 | -0.19 | -0.001 | 0.025 | 0.105 | 0.048 | 0.132 | -0.037 | -0.116
24 | STX7 (UniProt O15400) | 0.036 | -0.02 | -0.072 | 0.011 | -0.028 | -0.093 | -0.002 | 0.017 | -0.006 | 0.079
25 | SRPRA (UniProt P08240) | -0.03 | 0.017 | -0.049 | -0.045 | 0.02 | 0.033 | 0 | 0.021 | 0.008 | 0.015
26 | SRSF6 (UniProt Q13247) | -0.06 | 0.038 | 0.191 | 0.032 | -0.082 | 0.084 | -0.068 | -0.254 | 0.108 | -0.299
27 | SMAD9 (UniProt O15198) | -0.114 | 0.001 | -0.069 | 0.05 | -0.076 | 0.006 | -0.017 | -0.055 | -0.111 | -0.029
28 | SMAP2 (UniProt Q8WU79) | -0.013 | 0.024 | -0.043 | -0.069 | -0.01 | 0.002 | 0.056 | 0.06 | -0.122 | -0.028
29 | SREK1 isoform 2 (UniProt Q8WXA9) | 0.194 | -0.068 | 0.03 | -0.208 | 0.012 | 0.05 | 0.129 | -0.148 | 0.059 | -0.213

From the supplement of paper PMC10849652
